This is an account of results in publication PMC7862700, “An all-to-all approach to the identification of sequence-specific readers for epigenetic DNA modifications on cytosine”.

Holding throughout (test): DAPPL (digital affinity profiling via proximity ligation, sequencing); 10 mM Tris-HCl pH 7.5, 50 mM NaCl, 1 mM DTT, 4% glycerol, room temperature, 30 min; GST-TFs on glutathione beads, 16-mer random dsDNA library, 0.1% formaldehyde crosslink after washing; high values mean tight binding
What all share (settings): protein: recombinant; tags: N-terminal GST; dsDNA, one strand shown

For test [1], the target named is T1, FLI1 (Homo sapiens, UniProt Q01543 1-452).
T1 sequence: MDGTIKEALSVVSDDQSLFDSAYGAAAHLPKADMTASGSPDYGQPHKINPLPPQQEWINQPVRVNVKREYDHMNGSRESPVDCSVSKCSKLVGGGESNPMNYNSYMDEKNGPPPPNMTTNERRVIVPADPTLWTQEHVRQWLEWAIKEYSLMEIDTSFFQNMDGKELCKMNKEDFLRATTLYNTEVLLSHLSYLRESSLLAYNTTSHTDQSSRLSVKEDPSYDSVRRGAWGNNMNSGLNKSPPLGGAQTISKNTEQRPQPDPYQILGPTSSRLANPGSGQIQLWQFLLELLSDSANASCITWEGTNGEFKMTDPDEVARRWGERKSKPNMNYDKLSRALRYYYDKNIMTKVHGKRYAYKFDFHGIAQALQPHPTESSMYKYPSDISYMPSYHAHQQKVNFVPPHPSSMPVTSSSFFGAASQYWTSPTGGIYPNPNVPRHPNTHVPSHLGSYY
In outline: (§1)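 Binding signal is defined as a hexamer's read frequency for one factor over its frequency for the tag-only sample. To obtain reads, GST-fused human transcription factors were expressed in yeast, captured on glutathione beads, barcoded with DNA and pooled with that sample. Pools met 200 nmole of a 16-mer random double-stranded DNA library in Tris/NaCl/DTT/glycerol buffer for 30 min at room temperature before washing, 0.1% formaldehyde crosslinking, proximity ligation (BsaI/T4 ligase, 1 h, 37 °C), PCR and Illumina NextSeq500 sequencing.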

The target of test [2] is T2, ELK1 (Homo sapiens, UniProt P19419 1-428).
T2 sequence: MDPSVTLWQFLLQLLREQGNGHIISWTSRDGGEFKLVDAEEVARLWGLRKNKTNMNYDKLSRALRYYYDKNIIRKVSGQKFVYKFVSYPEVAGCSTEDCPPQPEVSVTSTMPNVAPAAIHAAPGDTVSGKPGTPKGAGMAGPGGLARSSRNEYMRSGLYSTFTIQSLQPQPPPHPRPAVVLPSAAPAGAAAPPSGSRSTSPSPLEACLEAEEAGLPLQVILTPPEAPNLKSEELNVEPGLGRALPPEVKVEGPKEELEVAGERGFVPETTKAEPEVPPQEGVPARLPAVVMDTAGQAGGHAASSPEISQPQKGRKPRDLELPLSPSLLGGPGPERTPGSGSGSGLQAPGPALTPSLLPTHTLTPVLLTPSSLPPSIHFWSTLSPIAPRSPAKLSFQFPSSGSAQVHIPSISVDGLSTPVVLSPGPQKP
In outline:
as §1

The target in test [3] is T3, GABPA (Homo sapiens, UniProt Q06546 1-454).
T3 sequence: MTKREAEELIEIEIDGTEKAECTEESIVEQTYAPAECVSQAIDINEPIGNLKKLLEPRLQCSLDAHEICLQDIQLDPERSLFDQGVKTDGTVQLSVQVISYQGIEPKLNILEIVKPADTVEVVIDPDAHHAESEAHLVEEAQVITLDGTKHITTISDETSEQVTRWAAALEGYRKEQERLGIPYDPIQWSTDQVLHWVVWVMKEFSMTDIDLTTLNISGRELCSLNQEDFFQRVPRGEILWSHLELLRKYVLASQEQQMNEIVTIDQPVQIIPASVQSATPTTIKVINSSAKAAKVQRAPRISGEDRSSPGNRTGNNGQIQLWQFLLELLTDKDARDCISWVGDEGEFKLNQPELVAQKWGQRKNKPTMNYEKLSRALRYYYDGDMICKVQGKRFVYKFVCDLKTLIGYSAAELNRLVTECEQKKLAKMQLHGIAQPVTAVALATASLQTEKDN
Put shortly:
as §1

Test [4] has as its target T4, ERG (Homo sapiens, UniProt P11308 1-479).
T4 sequence: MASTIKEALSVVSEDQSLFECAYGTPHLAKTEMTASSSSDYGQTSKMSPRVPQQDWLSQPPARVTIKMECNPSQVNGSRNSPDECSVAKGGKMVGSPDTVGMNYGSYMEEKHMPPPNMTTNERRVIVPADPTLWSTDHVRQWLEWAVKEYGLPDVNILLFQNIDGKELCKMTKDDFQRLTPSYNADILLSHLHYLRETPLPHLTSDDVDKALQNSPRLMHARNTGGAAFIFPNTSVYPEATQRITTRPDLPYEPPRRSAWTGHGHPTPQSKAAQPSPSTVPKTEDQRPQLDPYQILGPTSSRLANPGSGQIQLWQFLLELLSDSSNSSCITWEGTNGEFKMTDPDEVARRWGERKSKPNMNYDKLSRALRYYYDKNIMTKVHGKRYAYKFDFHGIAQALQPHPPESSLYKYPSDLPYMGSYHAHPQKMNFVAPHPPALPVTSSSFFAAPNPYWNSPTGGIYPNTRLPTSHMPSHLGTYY
In outline:
as §1

For test [5], the target named is ELF1 (Homo sapiens, UniProt P32519 1-619). In outline:
as §1

Test [6] concerns the target T5, EHF (Homo sapiens, UniProt Q9NZC4 1-300).
T5 sequence: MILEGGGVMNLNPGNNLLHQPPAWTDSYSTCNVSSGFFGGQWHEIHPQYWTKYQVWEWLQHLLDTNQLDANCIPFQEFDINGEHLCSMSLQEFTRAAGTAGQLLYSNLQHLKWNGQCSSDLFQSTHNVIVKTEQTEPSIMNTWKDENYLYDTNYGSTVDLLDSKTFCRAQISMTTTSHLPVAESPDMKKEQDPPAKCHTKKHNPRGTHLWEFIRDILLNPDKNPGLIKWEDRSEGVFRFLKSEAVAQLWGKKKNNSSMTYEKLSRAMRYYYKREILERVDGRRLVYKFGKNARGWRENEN
Put shortly: as §1

In test [7] the target is SPI1 (Homo sapiens, UniProt P17947 1-270). In outline: as §1
Test [8] deals with SPIB (Homo sapiens, UniProt Q01892 1-262). In outline:
as §1

Test [9] has as its target T6, ELK3 (Homo sapiens, UniProt P41970 1-407).
T6 sequence: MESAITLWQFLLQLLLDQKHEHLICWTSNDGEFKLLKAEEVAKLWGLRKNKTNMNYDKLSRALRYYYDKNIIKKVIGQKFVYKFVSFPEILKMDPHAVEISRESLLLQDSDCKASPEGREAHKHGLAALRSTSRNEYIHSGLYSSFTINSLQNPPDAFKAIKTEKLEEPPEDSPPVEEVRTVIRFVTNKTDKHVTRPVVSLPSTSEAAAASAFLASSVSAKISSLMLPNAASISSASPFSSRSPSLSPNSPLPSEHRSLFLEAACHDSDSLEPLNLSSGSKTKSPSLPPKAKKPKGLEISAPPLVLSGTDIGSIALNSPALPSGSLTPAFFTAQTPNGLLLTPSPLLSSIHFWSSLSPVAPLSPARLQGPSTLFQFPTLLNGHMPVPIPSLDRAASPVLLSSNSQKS
Put shortly: as §1

For test [10], the target named is T7, FEV (Homo sapiens, UniProt Q99581 1-238).
T7 sequence: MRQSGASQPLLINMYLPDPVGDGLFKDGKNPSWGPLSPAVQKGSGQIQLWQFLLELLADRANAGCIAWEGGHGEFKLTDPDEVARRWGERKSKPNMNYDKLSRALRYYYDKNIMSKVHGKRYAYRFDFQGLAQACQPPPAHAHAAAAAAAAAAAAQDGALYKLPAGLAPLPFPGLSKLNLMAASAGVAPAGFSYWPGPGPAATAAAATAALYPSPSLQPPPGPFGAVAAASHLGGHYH
In outline: as §1

For test [11], the target named is ETV5 (Homo sapiens, UniProt P41161 1-510). In outline:
as §1

In test [12] the target is T8, SPIC (Homo sapiens, UniProt Q8N5J4 1-248).
T8 sequence: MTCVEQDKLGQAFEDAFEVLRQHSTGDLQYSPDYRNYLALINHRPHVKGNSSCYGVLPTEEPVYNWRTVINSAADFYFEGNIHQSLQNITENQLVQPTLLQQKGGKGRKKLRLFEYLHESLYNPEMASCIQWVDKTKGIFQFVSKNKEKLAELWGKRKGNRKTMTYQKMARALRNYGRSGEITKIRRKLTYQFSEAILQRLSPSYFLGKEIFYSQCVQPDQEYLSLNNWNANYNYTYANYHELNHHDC
In outline:
as §1

The target in test [13] is ELF4 (Homo sapiens, UniProt Q99607 1-663). Put shortly:
as §1

Test [14] deals with T9, ELK4 (Homo sapiens, UniProt P28324-2 1-405).
T9 sequence: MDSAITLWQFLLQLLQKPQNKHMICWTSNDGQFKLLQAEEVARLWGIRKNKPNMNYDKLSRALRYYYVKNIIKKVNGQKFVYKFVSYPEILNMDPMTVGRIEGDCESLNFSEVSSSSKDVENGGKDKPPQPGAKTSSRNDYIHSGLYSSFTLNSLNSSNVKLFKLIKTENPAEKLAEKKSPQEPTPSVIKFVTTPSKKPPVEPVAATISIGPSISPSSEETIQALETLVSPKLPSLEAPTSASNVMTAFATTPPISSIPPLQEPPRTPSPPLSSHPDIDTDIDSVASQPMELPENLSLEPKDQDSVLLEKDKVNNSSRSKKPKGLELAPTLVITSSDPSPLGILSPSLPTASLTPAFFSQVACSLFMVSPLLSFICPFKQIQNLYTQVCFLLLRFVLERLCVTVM
In outline: as §1

In test [15] the target is T10, ETV2 (Homo sapiens, UniProt O00321 1-342).
T10 sequence: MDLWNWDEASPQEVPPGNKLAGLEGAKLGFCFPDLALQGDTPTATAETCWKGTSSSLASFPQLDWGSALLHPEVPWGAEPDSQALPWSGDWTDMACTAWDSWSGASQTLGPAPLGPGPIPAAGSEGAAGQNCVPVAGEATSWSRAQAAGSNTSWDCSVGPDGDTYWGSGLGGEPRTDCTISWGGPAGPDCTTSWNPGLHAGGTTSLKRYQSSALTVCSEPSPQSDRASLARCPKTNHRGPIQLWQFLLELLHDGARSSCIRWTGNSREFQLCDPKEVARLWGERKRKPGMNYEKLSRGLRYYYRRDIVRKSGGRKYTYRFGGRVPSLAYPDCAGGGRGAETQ
Put shortly: as §1

Test [16] deals with T11, ELF3 (Homo sapiens, UniProt P78545 1-371).
T11 sequence: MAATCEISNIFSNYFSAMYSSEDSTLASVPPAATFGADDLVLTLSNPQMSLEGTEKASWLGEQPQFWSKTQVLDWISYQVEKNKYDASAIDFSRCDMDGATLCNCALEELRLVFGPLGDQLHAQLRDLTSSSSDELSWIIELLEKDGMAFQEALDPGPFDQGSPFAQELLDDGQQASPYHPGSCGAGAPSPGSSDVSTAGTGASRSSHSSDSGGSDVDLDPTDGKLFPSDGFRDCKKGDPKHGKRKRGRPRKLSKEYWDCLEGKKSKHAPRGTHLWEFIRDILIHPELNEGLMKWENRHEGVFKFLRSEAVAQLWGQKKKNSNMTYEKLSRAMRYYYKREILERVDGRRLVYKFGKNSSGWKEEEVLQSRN
Put shortly:
as §1

Test [17] deals with ETV1 (Homo sapiens, UniProt P50549 1-477). Put shortly: as §1
Sequence of ETV1 (P50549 whole entry): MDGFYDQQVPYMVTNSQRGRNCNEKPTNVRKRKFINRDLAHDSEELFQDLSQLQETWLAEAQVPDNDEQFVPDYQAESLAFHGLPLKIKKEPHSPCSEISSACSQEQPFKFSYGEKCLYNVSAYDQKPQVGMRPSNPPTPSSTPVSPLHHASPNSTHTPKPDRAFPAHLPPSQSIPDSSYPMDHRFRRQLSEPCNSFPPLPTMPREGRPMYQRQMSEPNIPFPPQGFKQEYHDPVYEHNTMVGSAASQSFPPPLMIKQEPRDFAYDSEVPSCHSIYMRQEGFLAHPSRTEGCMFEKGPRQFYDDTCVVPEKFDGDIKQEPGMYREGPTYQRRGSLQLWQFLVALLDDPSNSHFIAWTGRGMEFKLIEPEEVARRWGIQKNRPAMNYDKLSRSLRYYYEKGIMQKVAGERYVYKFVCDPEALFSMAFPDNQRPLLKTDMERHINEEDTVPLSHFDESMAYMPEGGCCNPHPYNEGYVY

Sequence of SPIB (Q01892 whole entry): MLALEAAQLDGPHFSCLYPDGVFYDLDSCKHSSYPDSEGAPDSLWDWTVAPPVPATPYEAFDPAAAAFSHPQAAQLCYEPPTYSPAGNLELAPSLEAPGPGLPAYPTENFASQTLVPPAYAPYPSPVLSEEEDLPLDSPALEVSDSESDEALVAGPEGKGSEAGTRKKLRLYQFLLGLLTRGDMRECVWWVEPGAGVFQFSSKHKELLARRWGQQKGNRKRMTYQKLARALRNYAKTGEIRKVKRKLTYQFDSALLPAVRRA
Sequence of ETV5 (P41161 whole entry): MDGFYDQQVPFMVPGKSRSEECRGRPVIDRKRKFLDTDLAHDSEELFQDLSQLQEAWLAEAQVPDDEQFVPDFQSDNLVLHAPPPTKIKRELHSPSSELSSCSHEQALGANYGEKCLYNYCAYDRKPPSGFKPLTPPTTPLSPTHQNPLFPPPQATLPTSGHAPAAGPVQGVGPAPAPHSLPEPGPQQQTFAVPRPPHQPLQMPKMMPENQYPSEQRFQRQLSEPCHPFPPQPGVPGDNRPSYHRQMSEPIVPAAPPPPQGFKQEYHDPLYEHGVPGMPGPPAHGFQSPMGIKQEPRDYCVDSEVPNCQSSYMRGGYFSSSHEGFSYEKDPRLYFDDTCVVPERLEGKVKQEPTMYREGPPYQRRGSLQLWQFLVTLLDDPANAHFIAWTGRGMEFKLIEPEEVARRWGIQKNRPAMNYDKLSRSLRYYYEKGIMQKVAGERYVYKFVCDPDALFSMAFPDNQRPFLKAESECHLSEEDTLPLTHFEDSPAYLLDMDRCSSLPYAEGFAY
Sequence of ELF1 (P32519 whole entry): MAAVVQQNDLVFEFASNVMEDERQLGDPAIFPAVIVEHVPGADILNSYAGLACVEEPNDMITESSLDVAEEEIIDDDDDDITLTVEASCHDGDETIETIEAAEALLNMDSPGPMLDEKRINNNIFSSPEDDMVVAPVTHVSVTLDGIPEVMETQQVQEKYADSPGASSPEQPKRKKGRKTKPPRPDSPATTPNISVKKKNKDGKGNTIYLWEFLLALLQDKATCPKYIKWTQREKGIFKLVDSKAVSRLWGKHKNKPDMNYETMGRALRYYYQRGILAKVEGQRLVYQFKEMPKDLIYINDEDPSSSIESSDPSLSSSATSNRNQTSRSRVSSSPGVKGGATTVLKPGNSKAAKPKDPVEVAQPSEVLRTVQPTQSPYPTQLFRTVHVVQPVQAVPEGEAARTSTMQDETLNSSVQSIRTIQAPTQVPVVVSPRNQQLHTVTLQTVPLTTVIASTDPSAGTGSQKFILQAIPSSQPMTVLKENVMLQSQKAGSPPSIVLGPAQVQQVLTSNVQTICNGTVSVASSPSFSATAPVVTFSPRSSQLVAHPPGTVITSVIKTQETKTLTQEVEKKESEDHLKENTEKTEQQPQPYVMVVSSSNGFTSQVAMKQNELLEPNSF
Sequence of ELF4 (Q99607 whole entry): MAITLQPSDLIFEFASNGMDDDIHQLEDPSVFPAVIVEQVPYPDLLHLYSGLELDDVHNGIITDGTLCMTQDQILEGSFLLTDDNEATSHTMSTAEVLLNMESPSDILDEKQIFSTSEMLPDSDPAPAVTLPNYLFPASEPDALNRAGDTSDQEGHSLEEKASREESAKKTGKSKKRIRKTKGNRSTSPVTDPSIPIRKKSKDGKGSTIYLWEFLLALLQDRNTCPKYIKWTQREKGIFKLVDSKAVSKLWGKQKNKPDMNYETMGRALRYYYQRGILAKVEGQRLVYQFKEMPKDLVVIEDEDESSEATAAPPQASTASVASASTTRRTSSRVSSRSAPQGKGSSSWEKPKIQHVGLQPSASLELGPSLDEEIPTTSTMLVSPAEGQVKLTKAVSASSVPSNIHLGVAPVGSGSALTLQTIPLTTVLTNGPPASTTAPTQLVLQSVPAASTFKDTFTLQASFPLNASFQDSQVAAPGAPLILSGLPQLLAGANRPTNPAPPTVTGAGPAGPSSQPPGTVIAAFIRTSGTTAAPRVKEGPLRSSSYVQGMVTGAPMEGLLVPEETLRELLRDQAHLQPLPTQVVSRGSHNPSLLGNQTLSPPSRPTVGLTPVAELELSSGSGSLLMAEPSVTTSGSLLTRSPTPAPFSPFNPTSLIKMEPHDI

As for CGCACT, the binding signal was 1.12 fold enrichment (6-mer frequency, TF over GST control) in test [1]; 1.33 fold enrichment (6-mer frequency, TF over GST control) in test [2]; 1.28 fold enrichment (6-mer frequency, TF over GST control) in test [3]; 1.21 fold enrichment (6-mer frequency, TF over GST control) in [4]; 1.22 fold enrichment (6-mer frequency, TF over GST control) in test [5]; 1.29 fold enrichment (6-mer frequency, TF over GST control) in test [6]. For the same sequence, the binding signal is 1.41 fold enrichment (6-mer frequency, TF over GST control) in test [7]; 1.27 fold enrichment (6-mer frequency, TF over GST control) in test [8]; 1.24 fold enrichment (6-mer frequency, TF over GST control) in test [9]; 1.32 fold enrichment (6-mer frequency, TF over GST control) in [10]; 1.28 fold enrichment (6-mer frequency, TF over GST control) in test [11]; 1.04 fold enrichment (6-mer frequency, TF over GST control) in [12]. Further, the binding signal was 1.29 fold enrichment (6-mer frequency, TF over GST control) in [13]; 1.1 fold enrichment (6-mer frequency, TF over GST control) in test [14]; 1.29 fold enrichment (6-mer frequency, TF over GST control) in [15]; 1.26 fold enrichment (6-mer frequency, TF over GST control) in [16]; 1.23 fold enrichment (6-mer frequency, TF over GST control) in test [17].
